In the supplement of paper PMC12067093, “Discovery and optimisation of a covalent ligand for TRIM25 and its application to targeted protein ubiquitination” (Chemical Science, 2025):
Of roughly 21,000 targets only a part is listed; those with the largest changes were picked by preference.

Compound: Cc1cc(ccc1-c1ccccc1)C(=O)N1CCCN(CC1)C(=O)CCl [compound 10]
Assay: probe-labelled cysteine peptide fold change vs DMSO (competition) (log2 fold change); higher = less target engagement (more negative = stronger competition)
Settings: THP-1, incubation time: 4 h
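Also: competitive profiling in live THP-1 cells: cysteine peptides tagged with an iodoacetamide desthiobiotin (IA-DTB) probe, intensity after compound treatment relative to DMSO-treated cells.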

Chain of UniProt Q9BUK6 (Q9BUK6 whole entry, looked up): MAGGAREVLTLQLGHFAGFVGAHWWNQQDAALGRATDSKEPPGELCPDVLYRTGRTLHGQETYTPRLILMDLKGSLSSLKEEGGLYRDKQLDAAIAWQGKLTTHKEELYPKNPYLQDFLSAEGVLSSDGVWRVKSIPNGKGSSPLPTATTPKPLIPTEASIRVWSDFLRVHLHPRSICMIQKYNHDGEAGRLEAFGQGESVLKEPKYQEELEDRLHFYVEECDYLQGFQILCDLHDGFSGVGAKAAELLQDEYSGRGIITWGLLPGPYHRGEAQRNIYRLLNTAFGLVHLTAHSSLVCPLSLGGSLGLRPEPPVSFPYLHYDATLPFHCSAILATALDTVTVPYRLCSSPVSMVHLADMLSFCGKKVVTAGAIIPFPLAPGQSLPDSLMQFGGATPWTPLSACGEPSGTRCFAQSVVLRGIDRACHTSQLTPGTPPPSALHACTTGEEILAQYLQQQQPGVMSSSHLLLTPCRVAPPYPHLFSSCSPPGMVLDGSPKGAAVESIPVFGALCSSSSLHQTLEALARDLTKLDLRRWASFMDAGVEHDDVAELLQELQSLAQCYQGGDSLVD
Chain of UniProt Q99698 (Q99698 whole entry, looked up): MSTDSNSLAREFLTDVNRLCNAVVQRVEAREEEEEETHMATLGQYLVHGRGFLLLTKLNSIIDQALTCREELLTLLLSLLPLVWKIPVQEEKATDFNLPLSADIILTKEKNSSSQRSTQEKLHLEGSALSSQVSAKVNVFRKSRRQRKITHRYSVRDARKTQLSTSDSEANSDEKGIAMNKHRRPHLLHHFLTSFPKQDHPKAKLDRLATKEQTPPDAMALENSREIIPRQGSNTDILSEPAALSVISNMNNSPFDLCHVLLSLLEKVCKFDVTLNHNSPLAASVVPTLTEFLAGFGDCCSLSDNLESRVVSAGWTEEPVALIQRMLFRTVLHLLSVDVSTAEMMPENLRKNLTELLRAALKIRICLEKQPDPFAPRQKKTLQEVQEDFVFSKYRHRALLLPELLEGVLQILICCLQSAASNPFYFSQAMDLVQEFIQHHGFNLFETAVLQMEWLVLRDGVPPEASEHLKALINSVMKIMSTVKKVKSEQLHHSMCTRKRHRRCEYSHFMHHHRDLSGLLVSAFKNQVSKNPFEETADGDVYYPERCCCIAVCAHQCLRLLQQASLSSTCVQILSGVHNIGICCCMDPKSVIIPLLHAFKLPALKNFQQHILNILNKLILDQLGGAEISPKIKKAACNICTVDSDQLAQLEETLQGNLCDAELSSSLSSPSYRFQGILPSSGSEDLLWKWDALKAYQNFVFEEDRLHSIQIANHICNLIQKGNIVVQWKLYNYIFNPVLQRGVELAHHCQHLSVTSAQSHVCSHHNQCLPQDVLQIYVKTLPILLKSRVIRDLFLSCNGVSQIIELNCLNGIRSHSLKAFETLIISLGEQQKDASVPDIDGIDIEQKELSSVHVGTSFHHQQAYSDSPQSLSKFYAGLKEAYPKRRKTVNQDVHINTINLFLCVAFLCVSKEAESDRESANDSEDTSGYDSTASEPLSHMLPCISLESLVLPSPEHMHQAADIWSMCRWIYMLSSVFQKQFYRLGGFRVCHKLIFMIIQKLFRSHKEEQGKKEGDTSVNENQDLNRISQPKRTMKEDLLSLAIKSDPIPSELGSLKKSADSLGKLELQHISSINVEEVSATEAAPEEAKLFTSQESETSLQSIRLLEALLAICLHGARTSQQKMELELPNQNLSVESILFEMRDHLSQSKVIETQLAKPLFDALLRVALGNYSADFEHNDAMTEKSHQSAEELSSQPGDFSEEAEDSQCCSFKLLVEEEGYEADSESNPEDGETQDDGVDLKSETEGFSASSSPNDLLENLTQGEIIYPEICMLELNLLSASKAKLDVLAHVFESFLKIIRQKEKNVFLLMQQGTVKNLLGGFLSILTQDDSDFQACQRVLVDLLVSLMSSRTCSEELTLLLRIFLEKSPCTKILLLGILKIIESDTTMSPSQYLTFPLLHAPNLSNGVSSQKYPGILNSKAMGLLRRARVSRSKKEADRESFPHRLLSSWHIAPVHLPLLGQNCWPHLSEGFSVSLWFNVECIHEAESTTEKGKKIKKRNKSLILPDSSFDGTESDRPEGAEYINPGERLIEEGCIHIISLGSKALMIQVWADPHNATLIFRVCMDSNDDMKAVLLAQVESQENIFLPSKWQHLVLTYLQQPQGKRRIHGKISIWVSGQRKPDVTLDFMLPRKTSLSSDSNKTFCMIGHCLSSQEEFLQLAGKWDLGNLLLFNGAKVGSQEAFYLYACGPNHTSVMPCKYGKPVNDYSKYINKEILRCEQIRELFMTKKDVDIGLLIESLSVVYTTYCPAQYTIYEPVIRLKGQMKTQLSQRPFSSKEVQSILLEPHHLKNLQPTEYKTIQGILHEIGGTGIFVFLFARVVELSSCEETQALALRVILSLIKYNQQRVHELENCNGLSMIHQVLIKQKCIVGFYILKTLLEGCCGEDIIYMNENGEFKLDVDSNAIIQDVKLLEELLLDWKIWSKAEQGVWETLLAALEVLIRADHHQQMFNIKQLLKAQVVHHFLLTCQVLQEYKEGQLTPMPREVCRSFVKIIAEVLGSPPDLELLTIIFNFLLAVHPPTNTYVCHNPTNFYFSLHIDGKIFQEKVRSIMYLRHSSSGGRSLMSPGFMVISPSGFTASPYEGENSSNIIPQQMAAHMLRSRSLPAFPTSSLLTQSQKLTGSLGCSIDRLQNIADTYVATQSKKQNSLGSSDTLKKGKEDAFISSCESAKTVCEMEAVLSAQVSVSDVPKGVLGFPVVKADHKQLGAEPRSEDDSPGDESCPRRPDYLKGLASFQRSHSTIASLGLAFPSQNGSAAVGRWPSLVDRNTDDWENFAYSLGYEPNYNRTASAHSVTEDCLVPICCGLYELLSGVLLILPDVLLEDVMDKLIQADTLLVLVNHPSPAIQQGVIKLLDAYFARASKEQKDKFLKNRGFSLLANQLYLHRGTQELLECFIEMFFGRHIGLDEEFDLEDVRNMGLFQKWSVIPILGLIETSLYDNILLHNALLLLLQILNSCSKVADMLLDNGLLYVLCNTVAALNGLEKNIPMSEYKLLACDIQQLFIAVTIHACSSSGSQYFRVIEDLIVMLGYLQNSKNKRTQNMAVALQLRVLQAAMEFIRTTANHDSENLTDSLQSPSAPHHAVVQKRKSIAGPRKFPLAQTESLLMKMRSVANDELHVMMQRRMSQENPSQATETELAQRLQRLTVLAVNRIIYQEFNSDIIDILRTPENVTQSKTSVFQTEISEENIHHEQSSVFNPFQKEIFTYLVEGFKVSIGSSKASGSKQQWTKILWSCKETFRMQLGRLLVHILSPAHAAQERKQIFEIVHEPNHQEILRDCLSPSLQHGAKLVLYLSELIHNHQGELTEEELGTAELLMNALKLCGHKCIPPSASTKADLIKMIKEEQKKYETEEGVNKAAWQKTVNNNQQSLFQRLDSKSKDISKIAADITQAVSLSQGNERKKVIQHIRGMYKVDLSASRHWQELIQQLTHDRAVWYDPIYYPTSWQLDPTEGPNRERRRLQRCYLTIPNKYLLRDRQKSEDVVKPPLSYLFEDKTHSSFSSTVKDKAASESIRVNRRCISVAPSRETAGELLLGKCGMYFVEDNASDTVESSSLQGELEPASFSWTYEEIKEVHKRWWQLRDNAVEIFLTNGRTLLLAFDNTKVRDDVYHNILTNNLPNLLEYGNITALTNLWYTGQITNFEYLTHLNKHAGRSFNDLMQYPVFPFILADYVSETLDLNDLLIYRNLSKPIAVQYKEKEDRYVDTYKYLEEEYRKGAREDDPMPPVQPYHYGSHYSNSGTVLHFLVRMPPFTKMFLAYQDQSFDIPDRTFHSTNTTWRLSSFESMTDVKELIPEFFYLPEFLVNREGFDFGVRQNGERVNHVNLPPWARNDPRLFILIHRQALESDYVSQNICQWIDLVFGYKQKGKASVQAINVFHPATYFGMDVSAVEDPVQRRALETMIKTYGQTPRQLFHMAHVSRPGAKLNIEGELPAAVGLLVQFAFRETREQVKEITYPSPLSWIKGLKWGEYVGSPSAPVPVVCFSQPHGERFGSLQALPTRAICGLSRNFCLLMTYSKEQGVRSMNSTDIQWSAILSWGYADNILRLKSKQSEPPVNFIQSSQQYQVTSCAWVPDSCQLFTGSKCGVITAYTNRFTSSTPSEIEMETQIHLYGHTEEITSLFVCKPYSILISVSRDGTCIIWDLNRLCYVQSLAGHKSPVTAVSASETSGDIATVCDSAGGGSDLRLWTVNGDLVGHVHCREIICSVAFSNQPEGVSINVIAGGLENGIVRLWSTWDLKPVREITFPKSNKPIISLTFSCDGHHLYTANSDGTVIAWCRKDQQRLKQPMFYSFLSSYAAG
Chain of UniProt P09960 (P09960 whole entry, looked up): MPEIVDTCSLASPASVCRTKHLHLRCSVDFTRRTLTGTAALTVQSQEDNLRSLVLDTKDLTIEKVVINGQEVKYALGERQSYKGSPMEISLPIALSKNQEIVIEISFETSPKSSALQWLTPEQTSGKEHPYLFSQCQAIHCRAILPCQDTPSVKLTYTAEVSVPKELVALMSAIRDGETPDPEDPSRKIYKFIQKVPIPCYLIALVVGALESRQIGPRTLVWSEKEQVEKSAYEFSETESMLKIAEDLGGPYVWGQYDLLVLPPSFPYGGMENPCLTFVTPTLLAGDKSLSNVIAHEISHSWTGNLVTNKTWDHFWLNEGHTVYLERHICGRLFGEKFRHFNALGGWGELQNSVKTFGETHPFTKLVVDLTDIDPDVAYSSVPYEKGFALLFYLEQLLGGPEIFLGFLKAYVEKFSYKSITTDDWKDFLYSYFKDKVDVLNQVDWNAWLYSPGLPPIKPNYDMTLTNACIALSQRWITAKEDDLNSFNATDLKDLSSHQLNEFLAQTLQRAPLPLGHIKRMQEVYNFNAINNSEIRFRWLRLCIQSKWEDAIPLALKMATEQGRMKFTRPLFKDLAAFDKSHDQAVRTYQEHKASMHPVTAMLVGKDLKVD

Target	probe-labelled cysteine peptide fold change (10 µM)	probe-labelled cysteine peptide fold change (50 µM)
MSTO1_Q9BUK6_232_LHFYVEECDYLQGFQILCDLHDGFSGVGAK (UniProt Q9BUK6)	0.444	1.33
MKS1_Q9NXB0_226_KYEHVLCTLK (UniProt Q9NXB0)	-0.112	0.305
MAP2K6_P52564_216_TIDAGCK (UniProt P52564)	-0.048	0.239
LSS_P48449_471_CPHVTEHIPR (UniProt P48449)	-0.184	-0.209
LTA4H_P09960_8_PEIVDTCSLASPASVCR (UniProt P09960)	-0.129	-0.324
MAP4K1_Q92918_334+335_SSSLGIPDADCCR (UniProt Q92918)	-0.26	-1.18
MITD1_Q8WV92_226_FSLGYCDFDLRPCHETTVDIFHK (UniProt Q8WV92)	0.0984	0.0591
MMADHC_Q9H3L0_261_HLGFSVDDLGCCK (UniProt Q9H3L0)	-0.3	-1.27
MLST8_Q9BVC4_34_FWQAHSGICTR (UniProt Q9BVC4)	-0.182	0.0338
LYST_Q99698_2223_SEDDSPGDESCPR (UniProt Q99698)	-0.367	-1.41
MDN1_Q9NU22_3985_KFEAVLSEPCR (UniProt Q9NU22)	-0.313	-0.0822
MYBBP1A_Q9BQG0_623_SPAESCDLLGDIQTCIR (UniProt Q9BQG0)	-0.0385	-0.16
MARS_P56192_38_AEVLISTVGPEDCVVPFLTRPK (UniProt P56192)	-0.0722	0.0548
MTHFD1_P11586_236_GEWIKPGAIVIDCGINYVPDDK (UniProt P11586)	0.183	0.298
